PubChem BioAssay (NCI)
The panel holds about 83,000 compounds, 20% with a hit somewhere; the sample as a whole holds those more often.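 Method: cells in 96-well plates; compound added at one concentration; 48 h incubation; percent growth measured; values under 10 scored active.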 Values without a mark were called inactive. Active and inactive are the calls of the source.

Legend:
Assay in all cases: NCI-60 one-dose screen, 48 h (100 = growth as untreated, 0 = no growth, -100 = all killed)
Settings in all cases: 10 µM unless noted
[1] = tested on: T-47D breast
[2] = tested on: BT-549 breast
[3] = tested on: MDA-MB-435 melanoma
[4] = tested on: SW-620 colon
[5] = tested on: MCF7 breast
[6] = tested on: HCT-116 colon
[7] = tested on: HCC-2998 colon
[8] = tested on: KM12 colon

SMILES | growth [1] | growth [2] | growth [3] | growth [4] | growth [5] | growth [6] | growth [7] | growth [8]
C#CCn1c(C)cc(C)c(C#N)c1=O | 101% | 98% | 106% | 104% | 91.5% | 103% | 105% | 101%
N#Cc1cnc2cc(OC[C@@H](O)CO)c(NC(=O)CC3CSSC3)cc2c1Nc1ccc(OCc2cccc(F)c2)c(Cl)c1 | -60.9% (active) | -71% (active) | -85.2% (active) | -74.8% (active) | -58.8% (active) | -60.5% (active) | -78.2% (active) | -79.6% (active)
O=C1c2ccccc2NC(c2cn(-c3ccccc3)nc2-c2cccnc2)N1Cc1ccccc1 (configuration not stated) | 75% | 105% | 108% | 105% | 89.3% | 95.5% | 97.2% | 91.5%
Cn1cccc1/C=C1/SC(=S)N(CCc2ccc(O)cc2)C1=O | 42% | 41.4% | -27.9% (active) | 31.6% | 33.8% | 21.4% | 77.4% | 40.5%
COc1ccc(C2NC(=O)Nc3ccccc32)c(OC)c1 (configuration not stated) | 91.4% | 109% | 101% | 114% | 84.6% | 104% | 92.7% | 110%
O=C(/C=C/c1cccc(O)c1)c1ccccc1O | 91.2% | 85.2% | 76% | 86.3% | 63.5% | 78.1% | 98% | 72.5%
COc1cc2ncnc(Nc3ccc(OCc4cccc(F)c4)c(Cl)c3)c2cc1NC(=O)C1CCCC1 | 24.9% | 103% | 89.4% | 98.4% | 84.4% | 83.4% | 103% | 94.9%
COc1cccc(-c2nn(-c3ccccc3)cc2-c2ccnc(NCCNS(=O)(=O)c3ccccc3)c2)c1 | 4.18% (active) | 36.5% | 10.7% | 43.9% | 14.9% | 29.4% | 26.8% | 21.7%
O=C1c2cc3c(cc2-c2c1c1ccc(F)cc1c(=O)n2CCCN1CCOCC1)OCO3 | 28.4% | 47.5% | 65.6% | 48.8% | 13.5% | 45.2% | 77.8% | 69.8%
CN(C)CCCC1(c2ccc(F)cc2)OCc2cc(-c3ccc(C(F)(F)F)nc3)ccc21 (configuration not stated) | 66.5% | 94.7% | 67.9% | 83.5% | 56.7% | 58.4% | 31.8% | 80.2%
O=C1c2cccc3cccc(c23)C(=O)N1CC#Cc1ccc2c3c(cccc13)C(=O)N(CCN1CCNCC1)C2=O | 38.3% | 101% | 105% | 28.3% | -43.9% (active) | -64.1% (active) | 104% | 98.9%
COc1cc2c(cc1OC)C(=O)/C(=C/c1cc(-c3ccc4c(c3)OCO4)n[nH]1)C2 | -4.12% (active) | -47.8% (active) | 17.3% | -84.9% (active) | 0.343% (active) | -61% (active) | 89.3% | -82.3% (active)
O=C(O)/C(=C/c1ccc(O)cc1)c1ccccc1 | 94.6% | 95.5% | 109% | 105% | 98% | 92.7% | 95.8% | 107%
Cn1cc(-c2csc(-c3cn(C(=O)OC(C)(C)C)c4ccccc34)n2)c2cccnc21 | 43.4% | 60.3% | 11.4% | 36.1% | 53.6% | 56% | 65.5% | 38.5%
